From PubChem BioAssay AID2314 (National Center for Advancing Translational Sciences (NCATS), 2010)
About 37,000 (12%) of roughly 300,000 compounds were called active. The full list was thinned out, with actives kept by preference. A number with no mark means an inactive call. Rule as the data show it: active = max response mostly above about 13% (no sharp cut-off); inactive = mostly below about 14%.

Test: Cycloheximide Counterscreen for Small Molecule Inhibitors of Shiga Toxin; also: read at 38.3 µM for the half of the compounds with a filed dose; 0% is about no effect
Settings: cell reporter, cycloheximide protein synthesis inhibition counterscreen; hits give high values

Compound	max response
CSCCC(NC(=O)c1ccc(Cl)cc1Cl)C(=O)NNC(=O)c1csc(N2CCOCC2)n1 (stereo unspecified)	0.959%
CC(C)CC(=O)NC(=S)NCc1ccccc1	3.76%
Cc1c(CN2CCC(n3nccc3NC(=O)CCc3ccccc3)CC2)cnn1C	0.463%
CCCOc1ccc(C2NC(=O)NC(c3ccccc3)=C2C(C)=O)cc1OCC (stereo unspecified)	-7.3%
COc1cccc(/C=C2/SC(=S)N(CC(=O)NC3C=CS(=O)(=O)C3)C2=O)c1 (stereo unspecified)	8.26%
Cc1cc(C)cc(N(CC(=O)NC2CCCC2)C(=O)CCC(=O)Nc2nccs2)c1	-5.07%
COc1ccc(/C=N/Nc2cc(N3CCOCC3)nc(C)n2)c(OC)c1	-1.58%
O=C(c1ccc(S(=O)(=O)c2ccccc2)cc1)N1CCCCCC1	-1.02%
CCc1ccc(NC(=O)CC2C(=O)NCCN2C(=S)Nc2ccccc2)cc1 (stereo unspecified)	5.14%
O=C(CSc1nnc(CNC(=O)c2ccc(F)cc2)o1)Nc1ccc2c(c1)OCO2	-1.02%
Cc1ccc2nc(-c3ccc(Br)cc3)cn2c1	17.6% (active)
COc1ccc(CCNS(=O)(=O)c2cc3c(cc2C)NC(=O)CO3)cc1OC	-0.971%
CCOC(=O)c1cc(C)sc1NC(=O)C1CCC1	6.29%
Cc1cc(C)cc(NC(=S)NCCc2c[nH]c3ccccc23)c1	-3.82%
O=C(Nc1ccccc1C(F)(F)F)c1cc(-c2ccc(O)cc2)on1	37.9% (active)
COc1ccc(C2CC(c3cccs3)=NN2c2ccccc2)cc1 (stereo unspecified)	41% (active)
O=C(O)c1cccc(S(=O)(=O)Nc2ccc(O)cc2Sc2nc3ccccc3s2)c1	4.69%
O=C(Nc1ccccc1)c1ccccc1NC(=O)C(F)(F)F	11.2%
O=S(=O)(NCC1OCCc2ccccc21)c1ccccc1 (stereo unspecified)	1.35%
CCN(CC)CCn1cnc2c1c(=O)[nH]c(=O)n2Cc1ccccc1	-9.18%
CC1CCCN(CC(=O)Nc2cc(Cl)ccc2Oc2ccccc2)C1 (stereo unspecified)	8.16%
O=C(C1CCN(S(=O)(=O)c2cccs2)CC1)N1CCCCCC1	10%
Cc1ccc(CNC(=O)C2CCCN2S(=O)(=O)c2ccc3c(c2)C(C)(C)C(=O)N3C)cc1 (stereo unspecified)	-3.55%
COc1cc2c(cc1OC)/C(=C/C(=O)c1ccc(NC(C)=O)cc1)NCC2	-5.05%

Compound	max response
Cc1nn(-c2ccccc2)c(-n2cccc2)c1C(=O)O	-4.68%
Cc1ccc(N2CCN(C(=O)c3cccs3)CC2)c(C)c1	1.82%
COc1ccc(CNC(=O)Cc2ccc(-c3ccccc3)cc2)cc1OC	-3.24%
Cc1nn(CC(=O)Nc2ccc(F)cc2)c(=O)c2ccccc12	6.83%
COc1cccc(/C=N/Nc2cc(C)nc(-c3ccccc3O)n2)c1O	28.6% (active)
O=C(COc1ccc(Cl)cc1)NCc1nnc(SCC(=O)NCC2CCCO2)o1 (stereo unspecified)	1.5%
CC(C)CCNC(=O)Cn1c(=O)oc2cc(S(=O)(=O)N3CC(C)CC(C)C3)ccc21 (stereo unspecified)	-7.3%
Cc1cc(/C=C2\SC(=O)N(C)C2=O)c(C)n1-c1cccc(C(=O)O)c1	10.2%
OC(COc1ccc(F)cc1Cl)CN1CCc2ccccc2C1 (stereo unspecified)	-2.68%
Cc1ccc(S(=O)(=O)N(CC(=O)NN=C2CCN(C)CC2)c2ccc(F)cc2)cc1	-0.935%
Cc1ccc(C2=C/C(=C\c3cccnc3)C(=O)O2)cc1	-1.01%
CC(C)=CCN1CCN(Cc2ccc(Oc3ncccn3)cc2)CC1CCO (stereo unspecified)	-1.38%
Cc1[nH]c(C)c(S(=O)(=O)N2CCC(C)CC2)c1C(=O)N1CCCC1	-1.96%
COc1ccc(C(=O)N2CCCC(C(=O)c3ccccc3OC)C2)cc1OC (stereo unspecified)	9.55%
Cc1ccc(C(=O)N/C(=C\c2cn(C)c3ccccc23)C(=O)N2CCN(C)CC2)cc1	1.99%
Cc1ccc(F)cc1NC(=O)c1ccc2c(c1)OCO2	25.6% (active)
CCN(CC)S(=O)(=O)c1ccc(C(=O)N2CCN(C3=NS(=O)(=O)c4ccccc43)CC2)cc1	7.96%
CCOC(=O)c1ccc(NC(=S)Nc2cc(C)cc(C)n2)cc1	-2.45%
CC(C)N1CCc2c(sc(NC(=O)Cc3ccccc3)c2C#N)C1	1.8%
N#C/C(=C\c1cccnc1)C(=O)Nc1ccc(SC(F)F)cc1	-2.71%
COc1ccc2oc(=O)c(C(=O)NCc3ccccn3)cc2c1	30.2% (active)
CNS(=O)(=O)c1ccc(NC(=O)Nc2ccc3c(c2)OCO3)cc1	46.9% (active)
CCCCc1cc(=O)oc2c(C)c(OCC(=O)N3CCC(C(N)=O)CC3)ccc12	-2.86%
Cc1ccc(/C=N/NC(=O)c2sccc2OCc2ccc(F)cc2)cc1	16.2% (active)

Compound	max response
CC(C)C(NC(=O)c1ccc(Cl)cc1)C(=O)O (stereo unspecified)	-2.96%
O=C(/C=C/c1ccccc1)c1ccccc1O	29.3% (active)
COc1cccc2cc(-c3cc(=O)oc4cc(C)c(O)cc34)oc12	8.46%
COCn1c(COc2ccccc2)nc2ccccc21	36.4% (active)
COc1cccc(CSc2nc3nc(C)cc(C)n3n2)c1	3.55%
CN(C)Cc1c(C#N)c2ccccc2n1C	-3.13%
CCc1ccccc1S(=O)(=O)Cc1ccc(C(=O)NCCc2ccccc2)o1	16%
CN1CCN(NC(=O)Nc2ccc(Br)cc2)CC1	24.2% (active)
Clc1ccc(COn2c(-c3ccc(Cl)cc3Cl)nc3ncccc32)cc1	-3.82%
CC1=C(C(=O)OC(C)(C)C)C(c2ccc(Br)cc2)NC(=O)N1CCCC(=O)O (stereo unspecified)	-2.28%
COC(=O)c1sc2ncccc2c1OCc1ccc(Cl)cc1Cl	4.4%
CC(C)C(=O)N1CC(=O)Nc2ccc(F)cc2C1c1ccc(F)cc1 (stereo unspecified)	0.988%
CCOc1ncccc1C(=O)OCc1cn2cc(Cl)ccc2n1	9.62%
Cc1ccc(S(=O)(=O)NCc2cn3ccsc3n2)c(C)c1	2.86%
COc1ccc(CC(=O)Nc2ccc(C(=O)NC(C)(C)C)cc2)cc1	7.23%
O=C(NNC(=S)NC1CC2CCC1C2)c1ccc(Cl)cc1 (stereo unspecified)	11.9% (active)
COCCNc1cc(-c2ccccc2)nc2cc(-c3cccc(F)c3)nn12	-0.87%
CC(=O)Nc1ccc(S(=O)(=O)NCC(=O)OCc2cc(=O)oc3ccc4ccccc4c23)cc1	-2.56%
COC(=O)c1cc(NC(=O)c2cccnc2)ccc1N1CCOCC1	-2.96%
Cc1cc(Nc2cccc(C)c2C)n2ncnc2n1	-1.07%
CCc1c2c(nc3ccc(O)cc13)-c1cc3c(c(=O)n1C2)COC(=O)[C@]3(O)CC	-1.28%
Cc1nc(C(=O)N2CCCC(C(=O)c3ccc(Cl)cc3)C2)cs1 (stereo unspecified)	0.775%
Cc1ccccc1NC(=O)N1CCCC1C(=O)NCc1ccccc1 (stereo unspecified)	-1.83%
Cc1ccccc1C(=O)N1CCC(C(=O)Oc2ccc(C#N)cc2)CC1	-2.38%

Compound	max response
Cc1ccc(C(C)C)cc1OCC(=O)Nc1ccccc1N1CCCC1	-0.789%
O=C(c1cc2nc(-c3ccccc3)cc(-c3ccccc3)n2n1)N1CCC2(CC1)OCCO2	3.88%
O=C(CC1CCCCC1)NCc1ccco1	-1.2%
CC(=O)Nc1ccc(C(=O)CSc2nc3ccc(C)cc3[nH]2)cc1	19.9% (active)
C[C@H](NC(=O)C1CC(=O)N(c2ccc3c(c2)OCCO3)C1)C(=O)N1CCC(C(=O)O)CC1 (stereo partly specified)	7.17%
O=C(c1cc(S(=O)(=O)N2CCOCC2)ccc1Cl)N1CCOCC1	-3.17%
COc1cccc(-c2cc3nc4c(c(N5CCC6(CC5)OCCO6)n3n2)CCCC4)c1	24.2% (active)
CN(c1ccccc1)c1nc(N)c([N+](=O)[O-])c(NCc2ccco2)n1	1.96%
COc1ccc2nc(NC(=O)[C@@H]3CCCN3C(=O)c3cccs3)sc2c1	15.2% (active)
CN1C(=O)/C(=C\c2ccc(-c3ccccc3)o2)SC1=S	9.37% (active)
CC1CC(C)CN(S(=O)(=O)c2cccc3nonc23)C1 (stereo unspecified)	-1.35%
Cc1cccc(NC(=O)NC(=S)NC(=O)c2ccccc2)c1	42.2% (active)
Cc1nc2ccccc2c(-c2ccccc2)c1C(=O)c1ccccc1	-4.4%
O=S(=O)(Nc1nccs1)c1ccc2c(c1)OCCO2	13.4%
Fc1cc(F)c2nc(Nc3nc4c(F)cccc4s3)sc2c1	13.2% (active)
Cn1c(=O)c(=O)n(C)c2cc(S(=O)(=O)CCC(=O)N3CCCCC3)ccc21	-2.58%
COc1ccc(-c2oc3ncnc(NCCCO)c3c2-c2ccc(OC)cc2)cc1	-2.49%
CCCCC(CC)C(=O)Nc1ccc(Cl)cn1 (stereo unspecified)	-1.66%
Clc1ccc(Nc2nc(-c3cccs3)cs2)nc1	37.5% (active)
C=CCn1c(=S)[nH]c2scc(-c3ccco3)c2c1=O	-1.66%
CC(Oc1ccccc1[N+](=O)[O-])C(=O)N/N=C/c1ccoc1 (stereo unspecified)	-2.14%
O=C(CCc1nnc2ccc(NCc3ccccc3Cl)nn12)NCC1CCN(C2CCCC2)C1 (stereo unspecified)	-4.64%
COc1cccc(-c2nc3ccc(N4CCN(C)CC4)cc3[nH]2)c1	-9.87%
COc1ccc(C2=NS(=O)(=O)N(C)C(C(=O)N(C)Cc3ccccc3)=C2)cc1	-2.93%
